In the library only some 19% were active in any assay of this set; here they are far more common.
Lassa entry inh – blocks Lassa virus binding to or entry into cells | Lassa virus pseudotype entry inhibition, cell reporter | Potency, µM (titrated, usually from 37.9 µM), for inactives: at the top dose activity change, negative = inhibition, usual class: inhibitors | actives 1.2% (n = 300,000) | AID 540256; calls by dose curve; tested in HEK293 cells; further: potency means the concentration at half of the fitted maximal effect; on the % scale 0 is the no-effect control and ±100 the full control effect; nearly all actives have a fitted effect of over 50% in size
Pf growth 96h – P. falciparum growth inhibition at 96 hours; actives 6.9% (n = 320,000); AID 504834; Potency, µM (doses to about 28.7 µM), without a hit: at the top dose activity change, negative = inhibition, actives largely listed as inhibitors; P. falciparum luciferase reporter growth, 96 h; further: potency means the concentration at half of the fitted maximal effect; on the % scale 0 is the no-effect control and ±100 the full control effect
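Erythrocytes infected with luciferase-expressing P. falciparum were dispensed at 2% hematocrit and 0.05% parasitemia (final), then incubated with compounds 96 hours at 37 C in 5% CO2. Luminescence after detection reagent addition reported growth.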
Shiga toxin inh – Shiga toxin inhibition | inhibition, % at 38.7 µM | Vero cells, Shiga toxin protein synthesis inhibition reporter | actives 9.2% (n = 290,000); in the data active means inhibition mostly above about 28%, no sharp cut-off; inactive means mostly below about 43%; further: 0% is about no effect
Pf growth 48h – P. falciparum growth inhibition at 48 hours (one generation); P. falciparum luciferase growth in erythrocytes, 48 h; Potency, µM (titrated, usually from 28.7 µM), for inactives: at the top dose activity change, negative = inhibition, hits mostly inhibitors; actives 5.9% (n = 310,000); AID 504832; further: potency means the concentration at half of the fitted maximal effect; on the % scale 0 is the no-effect control and ±100 the full control effect
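Parasite viability was followed by luminescence of a genomically integrated firefly luciferase. Cultures held 0.1% parasitemia at 2% hematocrit (final), incubated under 5% CO2 at 37 C.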
Marburg entry inh – inhibitors of Marburg virus binding or cell entry. Marburg virus pseudotyped entry inhibition, cell reporter. Potency, µM (series often up to 37.8 µM), for inactives: top-dose activity change, negative = inhibition, actives largely listed as inhibitors. actives 1.8% (n = 300,000); calls by dose curve; tested in HEK293 cells; further: potency means the concentration at half of the fitted maximal effect; on the % scale 0 is the no-effect control and ±100 the full control effect
Cycloheximide cs – affects cycloheximide protein synthesis inhibition readout, counter-screen; AID 2314; cell reporter, cycloheximide protein synthesis inhibition counterscreen; max response, %; actives 12% (n = 300,000); in the data active means max response mostly above about 13%, no sharp cut-off; inactive means mostly below about 14%; further: read at 38.3 µM for the half of the compounds with a filed dose; 0% is about no effect
* hit, by the source's call; [ ] = another dose, or the depositor's remark. Unless noted, the call rests on the fitted dose curve; in most records, active means well fitted inhibition curve with a large enough effect; inconclusive means small, poorly fitted or top-dose-only effect, or another doubt; inactive means no such curve, though single readings can be large or run the other way.

`CC(=O)Nc1cccc(-c2csc(Nc3ccc(Cl)cn3)n2)c1` gave Pf growth 96h 5.9%, Shiga toxin inh 146.5*, Pf growth 48h -5.4% and Cycloheximide cs 46.2*.
For COC(=O)C1=C(C)N(c2ccc(S(N)(=O)=O)cc2)C(=O)C1 the results were Lassa entry inh 6.8%, Pf growth 96h 85.6%, Shiga toxin inh 5.5, Marburg entry inh 7.1% and Cycloheximide cs -2.5.
COc1ccccc1C1CC(c2ccc(NS(C)(=O)=O)cc2)=NN1S(=O)(=O)c1ccccc1 (configuration not stated) was read as Pf growth 96h inconclusive, Shiga toxin inh -9.6, Pf growth 48h inconclusive and Cycloheximide cs -17.4.
For CCOc1ccc(-c2nc(C#N)c(NCCCOC)o2)cc1 the results were Lassa entry inh -3.8%[46.1 µM].
For CC1CCN(S(=O)(=O)c2ccc3c(c2)C(=NO)c2cc(S(=O)(=O)N4CCC(C)CC4)ccc2-3)CC1 the results were Lassa entry inh 2.51µM*, Pf growth 96h 5.86µM*, Shiga toxin inh -2.5, Pf growth 48h inconclusive, Marburg entry inh inconclusive and Cycloheximide cs 5.9.
For Cc1cccc(C)c1-n1c(SCC(=O)N2CC(=O)Nc3ccccc32)nc2ccccc2c1=O the results were Lassa entry inh -24.5%, Pf growth 96h -101.1%, Shiga toxin inh -4.6, Pf growth 48h 13.1µM*, Marburg entry inh inconclusive and Cycloheximide cs -5.1.
For COC(=O)c1ccc(/C=N/NC(=O)C(=O)NCc2ccccc2)cc1 the results were Lassa entry inh 13.6%, Pf growth 96h 18.8%, Shiga toxin inh 8.8, Pf growth 48h 39.6%, Marburg entry inh inconclusive and Cycloheximide cs 8.0.
CCOc1ccccc1Nc1nc(-c2cccnc2)cs1 was read as Lassa entry inh 8.9%, Pf growth 96h 0.3%, Shiga toxin inh -3.0, Pf growth 48h 13.1µM*, Marburg entry inh -4.6% and Cycloheximide cs -1.1.
`Clc1ccc2nc(CSc3nnc4ccccn34)cn2c1` gave Lassa entry inh inconclusive, Pf growth 96h 81.9%, Shiga toxin inh 91.6*, Pf growth 48h 115.2%, Marburg entry inh inconclusive and Cycloheximide cs 38.0*.
O=C(CSc1nc(Nc2ccccc2)nc(N2CCOCC2)n1)Nc1ccc2c(c1)OCCO2 was read as Lassa entry inh -7.9%, Shiga toxin inh -22.7, Pf growth 48h 9.28µM*, Marburg entry inh inconclusive and Cycloheximide cs -4.2.
Screening O=c1[nH]c(N/N=C/c2ccc(O)cc2)nc2ccccc12 returned Lassa entry inh inconclusive, Pf growth 96h -16.7%, Shiga toxin inh 64.5*, Pf growth 48h -28.0%, Marburg entry inh inconclusive and Cycloheximide cs 35.9*.
`CCc1nnc(NC=C2C(=O)OC(C)(C)OC2=O)s1` gave Lassa entry inh 19.5%, Pf growth 96h -9.2%, Shiga toxin inh 19.4, Pf growth 48h 34.8%, Marburg entry inh 6.2% and Cycloheximide cs -0.7.
Screening CC1(C)Cc2c(cnn2-c2cccc(F)c2)C(NC(=O)C2CCOCC2)C1 (configuration not stated) returned Lassa entry inh 0.1%, Pf growth 96h inconclusive, Shiga toxin inh 18.3, Pf growth 48h -17.3%, Marburg entry inh 9.1% and Cycloheximide cs 9.1.
`O=C(CCc1ccccc1)N1CCN(c2ccc([N+](=O)[O-])cc2)CC1` gave Pf growth 96h -20.8%, Shiga toxin inh -0.1, Pf growth 48h -24.7% and Cycloheximide cs 2.9.
O=C(O)CCNS(=O)(=O)c1cccc(Br)c1 was read as Pf growth 96h -13.6%, Shiga toxin inh -5.8, Pf growth 48h inconclusive and Cycloheximide cs -7.9.
Screening CC(=O)O[C@]1(C(C)=O)CC[C@H]2[C@@H]3C=C(C)C4=CC(=O)CC[C@@H]4[C@H]3CC[C@@]21C returned Pf growth 96h inconclusive and Pf growth 48h 13.1µM*.
Screening CCc1ccc2[nH]c(=O)c(C(c3nnnn3CC3CCCO3)N3CCN4CCCC4C3)cc2c1 (configuration not stated) returned Lassa entry inh 24.5%, Pf growth 96h inconclusive, Shiga toxin inh -3.9, Pf growth 48h inconclusive, Marburg entry inh -1.8% and Cycloheximide cs -0.7.
Screening COc1cc2c(cc1NC(=O)c1cccc(F)c1)CCCC2 returned Lassa entry inh -2.1%, Pf growth 96h 31.0%, Shiga toxin inh 67.3*, Pf growth 48h 31.9%, Marburg entry inh 19.8% and Cycloheximide cs 35.9*.
CC1=NN(Cc2ccccc2)C(=O)C1C(c1ccc(Cl)cc1)C(C#N)C#N (configuration not stated) was read as Lassa entry inh inconclusive, Pf growth 96h inconclusive, Shiga toxin inh -11.9, Pf growth 48h inconclusive, Marburg entry inh -13.0% and Cycloheximide cs -2.6.
CSc1ccccc1NC(=O)COc1ccccc1C was read as Pf growth 96h 94.3%, Shiga toxin inh 46.9*, Pf growth 48h 5.6% and Cycloheximide cs 26.7*.
O=C(Nc1ccc2nc(SCCOc3ccccc3)sc2c1)c1ccccc1F was read as Lassa entry inh -6.4%[46.1 µM] and Marburg entry inh 2.5%[46.1 µM].
`CCc1ccc(CN(C)C(=O)C2CCC(=O)N(CC3CCCCC3)C2)cc1` (configuration not stated) gave Lassa entry inh inconclusive, Pf growth 96h 13.1µM*, Shiga toxin inh 11.1, Pf growth 48h inconclusive, Marburg entry inh 4.3% and Cycloheximide cs 38.4*.
For N/C(=N\OC(=O)N1c2ccccc2Sc2ccccc21)c1ccccc1 the results were Lassa entry inh -29.7%, Pf growth 96h inconclusive, Shiga toxin inh -9.0, Pf growth 48h inconclusive, Marburg entry inh -23.8% and Cycloheximide cs 8.9.
For CCOC(=O)c1cc(NC(=O)COc2ccc([N+](=O)[O-])cc2)cc(C(=O)OCC)c1 the results were Lassa entry inh inconclusive, Pf growth 96h inconclusive, Shiga toxin inh -8.3, Pf growth 48h -12.1%, Marburg entry inh inconclusive and Cycloheximide cs 0.8.
C=CCn1c(SCc2c(C)noc2C)nc2ccccc2c1=O was read as Lassa entry inh inconclusive, Pf growth 96h 13.1µM*, Shiga toxin inh -19.9, Marburg entry inh inconclusive and Cycloheximide cs -5.7.
`CC1(C2(O)CCCCC2)NCCc2ccccc21` (configuration not stated) gave Lassa entry inh -20.2%, Pf growth 96h 45.6%, Pf growth 48h 6.7% and Marburg entry inh -8.1%[46.1 µM].
For Cc1nc2ccc([N+](=O)[O-])cc2c(=O)n1Cc1ccc(Br)cc1 the results were Lassa entry inh -3.8%[46.1 µM], Pf growth 96h 3.29µM*, Shiga toxin inh 16.8, Pf growth 48h 4.2%, Marburg entry inh inconclusive and Cycloheximide cs -0.9.
